The whole screen tested about 310,000 compounds, of which about 11,000 (3.5%) were called active. Another 4% or so got no clear call; they are omitted. Shown is part of a subset that was picked to be rich in actives. A number with no mark means an inactive call. Calls follow the shape of the dose curve; as a rule, active = well fitted inhibition curve with a large enough effect; inconclusive = small, poorly fitted or top-dose-only effect, or another doubt; inactive = no such curve, though single readings can be large or run the other way.
Potency is read from the fitted curve at half-maximal effect.

The target in this test is 4'-phosphopantetheinyl transferase ffp (Bacillus subtilis) (UniProt Q9F4F7). Kind of test: qHTS Assay for Inhibitors of Bacillus subtilis Sfp phosphopantetheinyl transferase (PPTase).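 Also: the enzyme is Sfp with the accession as filed and its product quenches rhodamine fluorescence.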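 As to largest response in the series, negative = inhibition: 0% = enzyme reaction without inhibitor and -100% = no enzyme wells.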 The settings on record: Biochemical Sfp PPTase activity. In outline:
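Fluorescence-quenching assay: 15 nM Sfp-PPTase preincubated 15 min at room temperature with compound, then 5 uM rhodamine-CoA and 12.5 uM BHQ-2-labelled YbbR peptide added. Fluorescence (ex 525/em 598 nm) read at start and after 30 min; difference gives rate.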
On the technique in general: In qHTS, concentration-response curves come from the screen itself.
For `CC(C)C(=O)Nc1nnc(SCC(=O)N2C(C)CCCC2C)s1` (stereo not drawn), the largest response in the series, negative = inhibition is -17.7%.
The same measure, in the same setting: the same measure for `COc1cccc(C2/C(=C(/O)c3ccc(F)cc3)C(=O)C(=O)N2CCN(C)C)c1` (stereo not drawn): -8.12%.
`N#C/C(=C/c1ccc(N2CCOCC2)o1)C(=O)N1CCOCC1`: the Potency is 56.2 µM (active).
As for `COc1ccc(-c2n[nH]c3c2CN(C(=O)c2ccc(F)cc2)CC3)cc1`, the largest response in the series, negative = inhibition was 5.79%.
For `CCc1ccc(OCC(O)CN2CCN(CCO)CC2)cc1` (stereo not drawn), the largest response in the series, negative = inhibition is 5.76%.
Turning to `COc1c(O)ccc2c1CN1CCc3cc4c(cc3C1C2)OCO4` (stereo not drawn), the Potency was 35.5 µM (active).
With `C=CCc1cccc(/C=N/NC(=O)COc2ccc(-n3cnnn3)cc2)c1O`, the largest response in the series, negative = inhibition was 15.1%.
As for `O=C(COc1ccccc1Cl)N1CCCCCCC1`, the largest response in the series, negative = inhibition is 23.9%.
In the case of `O=C1Nc2cc(C(=O)N3CCC(N4CCCCC4)CC3)ccc2S/C1=C\c1ccccc1`, the largest response in the series, negative = inhibition is -28.2%.
Take `CCCC(=O)N(CCN1CCOCC1)c1nc2ccc(OCC)cc2s1`: the largest response in the series, negative = inhibition was 4.61%.
Still for that read-out and setting: the same measure for `Cc1ccc(OCc2n[nH]c(=S)n2-c2ccccc2)cc1`: 5.12%; for `CCOc1ccc(CNC(=O)CCC(=O)N2CCSc3ccccc32)cc1`: 11.6%.
For the compound `Clc1cccc(CN2COc3c(cc(Cl)c4cccnc34)C2)c1`, the largest response in the series, negative = inhibition was -2.55%.
Still for that read-out and setting: the figure for `CCC(C)NC(=O)C1c2ccccc2C(=O)N1Cc1ccccc1` (stereo not drawn) is 0.907%.
As to `CC(C)(C)c1ccc(C(=O)N2CCC(C(=O)N3CCCCC3)CC2)cc1`, the largest response in the series, negative = inhibition was 4.51%.
Same read-out and setting: the figure for `CCOC(=O)c1c(C)[nH]c2c1-c1ccccc1C(=O)C2=O` is 4.96%; for `O=c1oc2ccccc2c(NC2CCCCC2)c1NS(=O)(=O)c1ccc(Cl)cc1` it is 4.82%.
As for `O=C1Nc2cc(C(=O)N3CCN(c4ccc(F)cc4)CC3)ccc2NC1CSCc1cccc(F)c1` (stereo not drawn), the Potency is 44.7 µM (active).
Take `COc1ccc(N2C(=O)CC(SC(C)C)C2=O)cc1` (stereo not drawn): the largest response in the series, negative = inhibition is 7.97%.
Regarding `COc1ccc(CN2C3CCCC2CC(NC(=O)c2cccc(F)c2)C3)cc1` (stereo not drawn), the largest response in the series, negative = inhibition was 9.04%.
Same read-out and setting: the same measure for `CCOC(=O)N1CCN(S(=O)(=O)c2ccc(-n3cnnn3)cc2)CC1`: 6.31%.
For the compound `Oc1ccc(C2Nc3cccc4cccc(c34)N2)cc1`, the Potency was 35.5 µM (active).
Take `O=[N+]([O-])c1ccc(O)c(/C=N/Nc2ccccc2[N+](=O)[O-])c1`: the largest response in the series, negative = inhibition was -9.69%.
On to `Cc1ccc(NS(=O)(=O)c2ccc(-c3ccc(=O)[nH]n3)o2)c(C)c1`, for which the largest response in the series, negative = inhibition was 23.5%.
Turning to `O=S(=O)(/N=C(/Nc1ccccn1)c1ccccc1)c1ccc(Cl)cc1`, the largest response in the series, negative = inhibition is 27.1%.
Turning to `Cc1nnc(SCC(N)=O)n1CC1CCCO1` (stereo not drawn), the largest response in the series, negative = inhibition was 13.7%.
The same measure, in the same setting: the figure for `O=C1CCC(=O)N(c2ccccc2)N1` is -3.33%.
On to `O=C1C(c2ccccn2)=[N+]([O-])c2ccccc21`, for which the Potency was 56.2 µM (active).

The values above are taken from PubChem BioAssay AID1490 (National Center for Advancing Translational Sciences (NCATS), 2009).
